The test system of experiment [1] is Zika virus NS2B-NS3 protease (linked construct). Kind of experiment: Primary screen NINDS Rhodamine qHTS for Zika virus inhibitors (AID 1347160). Also: nearly all actives have a fitted effect of over 55% in size. In outline: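 Purified linked NS2B-NS3 protease (NS2B hydrophilic domain joined to NS3 protease by flexible linker), 25 nM in 10 mM Tris-HCl pH 8.0, 0.01% Tween 20. Compounds titrated, 15 min preincubation at room temperature; 1.5 microM Rhodamine110 substrate, FITC fluorescence change over 15 min.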

Experiment [2] has as its target Calcium and integrin-binding protein 1 (Homo sapiens) (UniProt Q99828). As to the kind of experiment: Primary qHTS for Identification of Calcium Integrin Binding Protein 1 (CIB1) Competitor (AID 1508620).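 Also: GST tagged CIB1 binding a fluorescein labelled alphaIIb integrin peptide tracer; top concentration of the series differs between compounds; % is scaled to controls: 0 for no effect and ±100 for the full control effect.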 The essentials:
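Fluorescence polarization competition: GST-tagged CIB1 (1 uM final) preincubated with compound 15 min at room temperature, then FITC-labelled alphaIIb peptide (100 nM final) added. After 15 min at room temperature, polarization read at Ex 480/Em 540.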
In general terms: Quantitative high-throughput screening tests each substance at several concentrations.

In experiment [3] the target is Glutathione peroxidase 1 (Homo sapiens) (UniProt P07203). As to the kind of experiment: Primary qHTS Assay for Inhibitors of Recombinant Selenoprotein Glutathione Peroxidase 1 (GPX1) (AID 1845191). Also: % is scaled to controls: 0 for no effect and ±100 for the full control effect; nearly all actives have a fitted effect of over 65% in size. The essentials: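 GR-coupled assay: compounds preincubated 30 min at room temperature with GPX1, then reaction started with CHP; final 10 nM GPX1, 1 mM GSH, 0.5 mM CHP, 0.5 mM NADPH, 100 nM GR, 0.01% BSA, pH 7.5 Tris buffer. NADPH fluorescence (340/450 nm) read at 0 and 15 min.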

Experiment [4] deals with Luciferin 4-monooxygenase (Photinus pyralis) (UniProt P08659). Kind of experiment: Primary firefly luciferase (FLuc) qHTS assay for identification of artifact compounds. (AID 1845220). Also: nearly all actives have a fitted effect of over 60% in size. The following applies: outcome: dose series up to 54.1 µM unless noted. In outline: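 Titrated compounds were incubated 15 min at RT, protected from light, with luciferin and ATP at 10 uM; reaction started with 10 nM FLuc, luminescence imaged at 5 min, and concentration-response fitted by Hill equation.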

A short description of experiment [5]: Primary fluorescence-based thiol-reactive (MSTI) qHTS assay for identification of artifact compounds. (AID 1845221). Also: nearly all actives have a fitted effect of over 65% in size. In outline: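 Compounds were incubated 1 h at room temperature in the dark with the MSTI probe (4 uM) in PBS pH 7.4, 2% DMSO. Signals were normalized between Acetyl-MSTI and MSTI.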
Experiment [6] deals with Nanoluciferase (engineered Oplophorus gracilirostris luciferase). As to the kind of experiment: Primary Nanoluciferase (NLuc) qHTS assay for identification of artifact compounds. (AID 1845222).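 Also: NLuc secreted into diluted conditioned medium of S16 cells; 0% = DMSO and -100% = no enzyme.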 In outline: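 qHTS format, against NLuc in S16 cell-conditioned medium. Nano-Glo substrate 1:100 was added after 15 min at room temperature. Luminescence was taken after a further 5 min.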

A short description of experiment [7]: Primary redox qHTS assay for identification of artifact compounds. (AID 1845223).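 Also: 0% = DMSO and 100% = reference compound.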 In outline: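 Amplex Red (25 uM) and HRP (250 mU/mL) in HBSS, with compounds for 15 min, then 250 uM DTT for 30 min, room temperature, dark. Fluorescence 525/598 nm read; normalized to DMSO and 10 uM DA3003; Hill fit.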
Experiment [8] deals with HaCat. Kind of experiment: Cytotoxic Profiling of Annotated Libraries Using Quantitative High-Throughput Screening (AID 1296008). Also: nearly all actives have a fitted effect of over 60% in size. Also: potency is read from the fitted curve at half-maximal effect. As to max response: % is scaled to controls: 0 for no effect and ±100 for the full control effect. The following applies: Five cell lines viability, CellTiter-Glo ATP luminescence, 48-72 h; max response: stronger effect = lower value. The essentials: (§1)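 Cells exposed to compounds for 48 or 72 hr at 37 degrees Celsius. Viability read as ATP-coupled luminescence with CellTiter-Glo after 10 min at room temperature.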
A general note: Cellular ATP, detected with luciferase, serves as a proxy for viable cell number.

Experiment [9] deals with NIH3T3. The experiment is described as above. As to conditions: Five cell lines viability, CellTiter-Glo ATP luminescence, 48-72 h; max response: stronger effect = lower value. In outline:
as §1

For experiment [10], the system named is C33A. As to the kind of experiment: Primary qHTS to identify gynecologic anti-cancer compounds using libraries of approved drugs and bioactive compounds (AID 1345084). Also: nearly all actives have a fitted effect of over 55% in size. Also: potency is read from the fitted curve at half-maximal effect. The following applies: Gynecologic cancer cell panel viability, ATPlite luminescence, 48 h; series mostly up to 57.5 µM. The essentials:
(§2)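 Luminescence from the ATPlite ATP-monitoring reagent indicates viable cell number; lower signal means cytotoxicity. Cells received compound 16 h after seeding and were exposed for 48 h across five concentrations.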

Experiment [11] has as its system CAOV3. Described as above. The following applies: Gynecologic cancer cell panel viability, ATPlite luminescence, 48 h; series mostly up to 57.5 µM. In outline: as §2
Experiment [12] has as its system CASKI. Described as above. As to conditions: Gynecologic cancer cell panel viability, ATPlite luminescence, 48 h; series mostly up to 57.5 µM. In outline: as §2
Experiment [13] concerns Es-2. Described as above. As to conditions: Gynecologic cancer cell panel viability, ATPlite luminescence, 48 h; series mostly up to 57.5 µM. The essentials:
as §2

Experiment [14] relates to Hek293T. The description is as above. The following applies: Gynecologic cancer cell panel viability, ATPlite luminescence, 48 h, control line for the selectivity index; series mostly up to 57.5 µM. In outline:
as §2

For experiment [15], the system named is JEG-3. The experiment is described as above. As to conditions: Gynecologic cancer cell panel viability, ATPlite luminescence, 48 h; series mostly up to 57.5 µM. The essentials: as §2
The subject of experiment [16] is OV90. The experiment is described as above. As to conditions: Gynecologic cancer cell panel viability, ATPlite luminescence, 48 h; series mostly up to 57.5 µM. In outline:
as §2

For experiment [17], the system named is PA-1. The description is as above. As to conditions: Gynecologic cancer cell panel viability, ATPlite luminescence, 48 h; series mostly up to 57.5 µM. In outline: as §2
Experiment [18] has as its system Tov-21-G. Described as above. As to conditions: Gynecologic cancer cell panel viability, ATPlite luminescence, 48 h; series mostly up to 57.5 µM. The essentials: as §2
Experiment [19] concerns Tov112D. The experiment is described as above. The following applies: Gynecologic cancer cell panel viability, ATPlite luminescence, 48 h; series mostly up to 57.5 µM. In outline:
as §2

Experiment [20] deals with Phospholipid hydroperoxide glutathione peroxidase GPX4 (Homo sapiens) (UniProt P36969). As to the kind of experiment: Primary qHTS Assay for Inhibitors of Recombinant Selenoprotein Glutathione Peroxidase 4 (GPX4) (AID 1845192). Also: nearly all actives have a fitted effect of over 65% in size. Also: potency is read from the fitted curve at half-maximal effect. The essentials:
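GR-coupled assay: recombinant GPX4 preincubated 30 min with compound at room temperature; final 200 nM GPX4, 1 mM GSH, 0.5 mM cumene hydroperoxide, 0.5 mM NADPH, 100 nM GR, 0.01% BSA, pH 7.5 Tris. NADPH fluorescence (340/450 nm) read at 0 and 15 min.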

A number with no mark means an inactive call. Records with an inconclusive call do not appear. The source made the active and inactive calls. Calls follow the shape of the dose curve; as a rule, active = well fitted curve in the direction sought with a large enough effect; inconclusive = small, poorly fitted or top-dose-only effect, or another doubt; inactive = no such curve, though single readings can be large; an effect the other way counts as inactive or inconclusive.

Chain of Glutathione peroxidase 1 (Homo sapiens) (P07203 whole entry, looked up): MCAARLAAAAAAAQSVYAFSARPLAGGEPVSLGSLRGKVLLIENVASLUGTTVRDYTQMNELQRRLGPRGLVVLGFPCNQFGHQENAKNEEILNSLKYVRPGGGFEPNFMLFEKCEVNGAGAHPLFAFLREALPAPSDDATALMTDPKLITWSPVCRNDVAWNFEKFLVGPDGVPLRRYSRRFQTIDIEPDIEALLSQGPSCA
Chain of Calcium and integrin-binding protein 1 (Homo sapiens) (Q99828 whole entry, looked up): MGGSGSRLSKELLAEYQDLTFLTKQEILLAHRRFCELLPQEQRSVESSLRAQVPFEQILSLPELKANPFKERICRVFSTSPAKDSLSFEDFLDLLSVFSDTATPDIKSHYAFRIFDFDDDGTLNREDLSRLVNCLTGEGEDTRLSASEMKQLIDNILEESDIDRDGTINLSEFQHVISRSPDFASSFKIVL
Chain of Phospholipid hydroperoxide glutathione peroxidase GPX4 (Homo sapiens) (P36969 whole entry, looked up): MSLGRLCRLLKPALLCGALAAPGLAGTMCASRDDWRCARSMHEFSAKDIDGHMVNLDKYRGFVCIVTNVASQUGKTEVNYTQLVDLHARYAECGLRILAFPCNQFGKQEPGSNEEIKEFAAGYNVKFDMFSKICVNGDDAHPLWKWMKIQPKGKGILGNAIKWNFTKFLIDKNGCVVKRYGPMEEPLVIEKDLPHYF

For the compound `c1ccc(C2(c3ccccc3)OC[C@@H]([C@H]3CCCCN3)O2)cc1`, the Potency entry in [1], in experiment [2], in experiment [3], in experiment [5], in experiment [6] and in experiment [7] was “inactive” each time. The Potency entry in [10], in experiment [11], in [12], in experiment [13], in [14] and in experiment [15] was “inactive” throughout. Further, the Potency entry in experiment [16], in [17], in experiment [18] and in experiment [19] was “inactive” in each case. Also, the outcome in experiment [4] was inactive. The max response in experiment [8] is 4.38%; in [9], 0.771%.
Turning to `C[C@]12CC[C@@H](O[C@@H]3O[C@H](CO)[C@@H](O)[C@H](O)[C@H]3O)C[C@@]1(O)CCC1C2CC[C@]2(C)[C@@H](C3=CC(=O)OC3)CC[C@]12O` (some centres undefined), the Potency entry in [1], in experiment [2], in [20], in experiment [6] and in [7] was “inactive” throughout. Further, the result in experiment [4] and in experiment [9] was inactive. In addition, the Potency in experiment [8] was 1 µM (active); in experiment [10], 0.199 µM (active); in experiment [11], 0.501 µM (active); in [13], 0.355 µM (active); in [14], 0.199 µM (active); in experiment [16] it was 1.12 µM (active). For the same compound, the Potency in experiment [17] was 0.355 µM (active); in experiment [18], 0.178 µM (active); in experiment [19], 0.112 µM (active).
As to `CCCN(CCC)CCc1ccc(OC)c(OCCc2ccccc2)c1`, the Potency result in [1], in experiment [2], in [3], in experiment [20], in experiment [5] and in experiment [6] was “inactive” throughout. In addition, the Potency result in experiment [7], in [10], in experiment [11], in experiment [12], in [13] and in experiment [14] was “inactive” in each case. Besides, the Potency result in [15], in experiment [17], in experiment [18] and in [19] was “inactive” throughout. In experiment [4], the result was inactive. Further, the max response in experiment [8] was -13.9%; in experiment [9], 1.81%.
As for `COc1ccc2[nH]c(-c3ccccc3)c(CCN(C)C)c2c1`, the Potency entry in experiment [1], in experiment [2], in experiment [3], in experiment [6], in experiment [7] and in [10] was “inactive” in each case. Moreover, the Potency result in [11], in experiment [12], in [13], in experiment [14], in experiment [15] and in experiment [16] was “inactive” each time. Also, the Potency result in experiment [17], in [18] and in [19] was “inactive” in each case. Besides, in experiment [20], the Potency was 16.1 µM (active). For the same compound, the result in experiment [4] and in experiment [8] was inactive. Besides, the max response in experiment [9] was -23.1%.
On to `CC(=O)O[C@H]1C[C@@H](C)O[C@H]2O[C@@H]3CC4CC[C@@H]5C(CC[C@]6(C)[C@@H](C7=CC(=O)OC7)CC[C@]56O)[C@@]4(C=O)C[C@H]3O[C@]21O` (some centres undefined), for which the Potency entry in experiment [1], in experiment [2], in [3], in experiment [5] and in experiment [6] was “inactive” each time. Moreover, in experiment [4], the result was inactive. In addition, the Potency in [8] is 0.172 µM (active); in [10] it was 0.1 µM (active); in [11], 0.282 µM (active); in experiment [12] it was 0.562 µM (active); in experiment [13], 0.126 µM (active); in [14], 0.158 µM (active). In addition, the Potency is 0.562 µM (active) in experiment [16], 0.126 µM (active) in experiment [17], 0.1 µM (active) in [18] and 0.1 µM (active) in [19].

For the origin of these results see PubChem BioAssay (NCATS).
